Source: PubChem BioAssay
Results with a measured potency or affinity are listed apart. Calls of active or inactive are those of the source. Unless noted, no cut-off is given here; in the data, nearly all actives have IC50 up to about 0.98 µM.

Molecular target: Calcium-dependent protein kinase 1 (Plasmodium falciparum (isolate 3D7)) (UniProt P62344)
Experiment: PfCDPK1 kinase inhibitors, biochemical, TCAMS library (AID 1159585);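 note: inhibitors leave more ATP so luminescence rises with inhibition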
Details: recombinant PfCDPK1, Kinase-Glo ATP depletion luminescence

Sequence of Calcium-dependent protein kinase 1 (Plasmodium falciparum (isolate 3D7)) (P62344 whole entry, looked up): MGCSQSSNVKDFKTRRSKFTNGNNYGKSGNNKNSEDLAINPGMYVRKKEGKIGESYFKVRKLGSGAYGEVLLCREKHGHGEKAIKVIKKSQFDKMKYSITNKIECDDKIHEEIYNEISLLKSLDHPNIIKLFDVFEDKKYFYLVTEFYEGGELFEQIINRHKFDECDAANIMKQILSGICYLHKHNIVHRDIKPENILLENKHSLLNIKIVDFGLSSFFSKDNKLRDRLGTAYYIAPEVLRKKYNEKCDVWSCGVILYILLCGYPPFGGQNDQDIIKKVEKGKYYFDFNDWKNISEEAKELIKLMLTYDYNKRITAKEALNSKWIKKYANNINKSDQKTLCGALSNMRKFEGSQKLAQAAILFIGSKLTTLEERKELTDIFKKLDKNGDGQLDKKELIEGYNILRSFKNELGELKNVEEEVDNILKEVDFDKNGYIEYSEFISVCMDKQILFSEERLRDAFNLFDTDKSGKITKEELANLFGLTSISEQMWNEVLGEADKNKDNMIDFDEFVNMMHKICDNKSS

outcome, inactive:
CCCCCCOc1ccccc1C(=O)NCCOc1ccc(Cl)cc1
CCOc1ccc(C(Cc2ccccc2)NC(=O)c2cccnc2)cc1OCC (stereo not given)
c1ccc2[nH]c(-c3ccc(-c4ccc(CNC5CC5)cc4)s3)nc2c1
Cn1nc(-c2ccccc2F)c2cc(C(=O)Nc3cccnc3)sc21
COc1c(Br)cc(Br)cc1-c1ccc(CN2C3CCCC2CCC3)[nH]1
CC(=O)Nc1cccc(C(=O)Nc2cccc(-c3ccc(-c4nc5ccc(F)cc5[nH]4)s3)c2)c1
O=C(/C=C/c1ccc(F)cc1)NC1CCC(CCN2CCCN(c3ccc(C(F)(F)F)cn3)CC2)CC1 (stereo not given)
CN(C)C(C)(C)CN(Cc1ccc(-c2ccc(C(F)(F)F)cc2)cc1)C(=O)Cn1c(CCc2cccc(F)c2F)nc(=O)c2ccccc21
Cc1ccc(-c2nc(NC(=O)Nc3ccc(C(F)(F)F)cc3)sc2C)cc1Cl
CN1CCC(NCc2cccc(-c3ccc(S(=O)(=O)NCCN4CCCC4)s3)c2)CC1
O=c1cc(NCCCNCc2cc(Cl)cc(Cl)c2OCc2ccc(Cl)cc2)[nH]c2ccccc12
CC1CCCN(c2ccc(NC(=O)c3cccs3)cc2[N+](=O)[O-])C1 (stereo not given)
CC(C)CCCC(C)(C)NC[C@@H](O)[C@H](Cc1ccccc1)NC(=O)c1cc(NC(C)C)cc(N2CCCCS2(=O)=O)c1
C=CCc1cccc(C)c1OCCCON1C(N)=NC(N)=NC1(C)C
CC(C)CC(=O)N(Cc1ccc(-c2ccc(CNC3Cc4ccccc4C3)cc2)cc1)C1CCNCC1
Oc1ccccc1CN[C@@H]1CCCC[C@H]1NCc1ccccc1O
C=CCN1C(=O)CN(S(=O)(=O)c2ccc(-n3nc(C)cc3C)cc2)C1=S
O=C(/C=C/c1ccc(Cl)c(Cl)c1)NCCCCCCN1CCCN(C(=O)Nc2cccc(Cl)c2)CC1
O=C(NC1CC1)c1ccc(N2CCCCN2CCc2ccccc2)c(C(F)(F)F)c1
CC(C)(C)c1ccc(OCCCON2C(N)=NC(N)=NC2(C)C)c(C(C)(C)C)c1
COc1ccc(-c2ccc(NC(=O)c3cccc(Cl)c3)cc2)cc1CN1CCC(O)CC1
CCN1CCN(c2cc(C)c3cc(NC(=O)c4cc(OC)cc(OC)c4)ccc3n2)CC1
CSc1ccc2nccc(Nc3ccc(Oc4ccccc4)cc3)c2c1
Cc1cccc2[nH]c(-c3cccc(-c4cccc(CN5CCCC5CN)c4)c3)nc12 (stereo not given)
COc1ccc(C(C(=O)NC2CCN(C[C@H](O)c3ccnc4ccc(OC)cc34)CC2)N2CCN(c3ccc(F)cc3)CC2)cc1 (stereo not given in full)
CCCc1cn2c3c(cc(C(=O)N[C@@H](Cc4ccccc4)[C@H](O)CNC4CCOCC4)cc13)N(C)S(=O)(=O)CC2
CCCNCc1ccc(-c2ccc(CN(Cc3cnc(C)cn3)C(=O)/C=C/c3ccccc3C)cc2)nc1
Cn1cc(C2CCN(CCCCNC(=O)c3ccc(C(=O)Nc4ccc(C#N)cc4)cc3)CC2)c2ccccc21
CCOc1ccnc(=O)[nH]1
COc1nc2c(CCN3CCC(NCc4ccc5c(c4)NCCO5)CC3)c(Cl)cnc2cc1F
O=C(/C=C/c1ccc(Cl)cc1)NCCCCCN1CCC(C(=O)Nc2cccc(Cl)c2)CC1
Cc1nnc2c(NC(=O)NC3CCCC3)cc3ccc(-c4cccc(CN(C)C)c4)cc3n12
CC(C)(C)c1ccc(NC(=O)c2ccc(CN3CCCN(CC4CCCCC4)CC3)cc2)cc1
O=C(Nc1cccc(-c2cccc(-c3nc4ccc(F)cc4[nH]3)c2)c1)c1ccncc1
CC(=O)c1c(Nc2c(C)cc(C)cc2C)oc(C)cc1=O
O=C(NCCCCN1CCC(c2ccc(C(F)(F)F)cc2C(F)(F)F)CC1)c1ccc(NC(=O)c2ccc(Cl)cc2)cc1
O=C(N[C@@H](CC1CCCCC1)C(=O)NC1CCCc2ccccc21)c1ccc(O)c(-c2cccc(C(F)(F)F)c2)c1 (stereo not given in full)
COc1ccc2ncc(F)c(CCN3CC[C@@H](CNCc4cc(C)c5c(c4)OCCO5)C3)c2n1
C#CCN(Cc1cc2c(=O)[nH]c(N)nc2cc1C)c1ccc(C(=O)N[C@@H](CCC(=O)O)C(=O)O)cc1
COc1cc(Cc2cnc(N)nc2N)cc(OCCCOc2ccccc2)c1OC

Molecular target: Plasmodium falciparum protein kinase 6 (PK6, PF3D7_1337100) (UniProt Q8IDW1)
Experiment: PfPK6 kinase inhibitors, biochemical, TCAMS library (AID 1159586; call rule not given here)
Details: recombinant PfPK6, Kinase-Glo ATP depletion luminescence

Sequence of Plasmodium falciparum protein kinase 6 (PK6, PF3D7_1337100) (Q8IDW1 1-305): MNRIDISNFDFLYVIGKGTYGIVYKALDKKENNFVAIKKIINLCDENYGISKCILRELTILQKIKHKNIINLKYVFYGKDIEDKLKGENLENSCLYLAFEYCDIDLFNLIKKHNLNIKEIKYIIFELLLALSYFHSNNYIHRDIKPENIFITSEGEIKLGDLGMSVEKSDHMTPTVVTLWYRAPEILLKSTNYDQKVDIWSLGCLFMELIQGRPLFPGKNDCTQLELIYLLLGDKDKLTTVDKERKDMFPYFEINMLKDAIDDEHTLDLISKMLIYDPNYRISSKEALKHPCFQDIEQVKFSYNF

outcome, inactive:
CCCCCCOc1ccccc1C(=O)NCCOc1ccc(Cl)cc1
CCOc1ccc(C(Cc2ccccc2)NC(=O)c2cccnc2)cc1OCC (stereo not given)
c1ccc2[nH]c(-c3ccc(-c4ccc(CNC5CC5)cc4)s3)nc2c1
Cn1nc(-c2ccccc2F)c2cc(C(=O)Nc3cccnc3)sc21
COc1c(Br)cc(Br)cc1-c1ccc(CN2C3CCCC2CCC3)[nH]1
CC(=O)Nc1cccc(C(=O)Nc2cccc(-c3ccc(-c4nc5ccc(F)cc5[nH]4)s3)c2)c1
O=C(/C=C/c1ccc(F)cc1)NC1CCC(CCN2CCCN(c3ccc(C(F)(F)F)cn3)CC2)CC1 (stereo not given)
CN(C)C(C)(C)CN(Cc1ccc(-c2ccc(C(F)(F)F)cc2)cc1)C(=O)Cn1c(CCc2cccc(F)c2F)nc(=O)c2ccccc21
Cc1ccc(-c2nc(NC(=O)Nc3ccc(C(F)(F)F)cc3)sc2C)cc1Cl
CN1CCC(NCc2cccc(-c3ccc(S(=O)(=O)NCCN4CCCC4)s3)c2)CC1
O=c1cc(NCCCNCc2cc(Cl)cc(Cl)c2OCc2ccc(Cl)cc2)[nH]c2ccccc12
CC1CCCN(c2ccc(NC(=O)c3cccs3)cc2[N+](=O)[O-])C1 (stereo not given)
CC(C)CCCC(C)(C)NC[C@@H](O)[C@H](Cc1ccccc1)NC(=O)c1cc(NC(C)C)cc(N2CCCCS2(=O)=O)c1
C=CCc1cccc(C)c1OCCCON1C(N)=NC(N)=NC1(C)C
CC(C)CC(=O)N(Cc1ccc(-c2ccc(CNC3Cc4ccccc4C3)cc2)cc1)C1CCNCC1
Oc1ccccc1CN[C@@H]1CCCC[C@H]1NCc1ccccc1O
C=CCN1C(=O)CN(S(=O)(=O)c2ccc(-n3nc(C)cc3C)cc2)C1=S
O=C(/C=C/c1ccc(Cl)c(Cl)c1)NCCCCCCN1CCCN(C(=O)Nc2cccc(Cl)c2)CC1
O=C(NC1CC1)c1ccc(N2CCCCN2CCc2ccccc2)c(C(F)(F)F)c1
CC(C)(C)c1ccc(OCCCON2C(N)=NC(N)=NC2(C)C)c(C(C)(C)C)c1
COc1ccc(-c2ccc(NC(=O)c3cccc(Cl)c3)cc2)cc1CN1CCC(O)CC1
CCN1CCN(c2cc(C)c3cc(NC(=O)c4cc(OC)cc(OC)c4)ccc3n2)CC1
CSc1ccc2nccc(Nc3ccc(Oc4ccccc4)cc3)c2c1
Cc1cccc2[nH]c(-c3cccc(-c4cccc(CN5CCCC5CN)c4)c3)nc12 (stereo not given)
COc1ccc(C(C(=O)NC2CCN(C[C@H](O)c3ccnc4ccc(OC)cc34)CC2)N2CCN(c3ccc(F)cc3)CC2)cc1 (stereo not given in full)
CCCc1cn2c3c(cc(C(=O)N[C@@H](Cc4ccccc4)[C@H](O)CNC4CCOCC4)cc13)N(C)S(=O)(=O)CC2
CCCNCc1ccc(-c2ccc(CN(Cc3cnc(C)cn3)C(=O)/C=C/c3ccccc3C)cc2)nc1
Cn1cc(C2CCN(CCCCNC(=O)c3ccc(C(=O)Nc4ccc(C#N)cc4)cc3)CC2)c2ccccc21
CCOc1ccnc(=O)[nH]1
COc1nc2c(CCN3CCC(NCc4ccc5c(c4)NCCO5)CC3)c(Cl)cnc2cc1F
O=C(/C=C/c1ccc(Cl)cc1)NCCCCCN1CCC(C(=O)Nc2cccc(Cl)c2)CC1
Cc1nnc2c(NC(=O)NC3CCCC3)cc3ccc(-c4cccc(CN(C)C)c4)cc3n12
CC(C)(C)c1ccc(NC(=O)c2ccc(CN3CCCN(CC4CCCCC4)CC3)cc2)cc1
O=C(Nc1cccc(-c2cccc(-c3nc4ccc(F)cc4[nH]3)c2)c1)c1ccncc1
CC(=O)c1c(Nc2c(C)cc(C)cc2C)oc(C)cc1=O
O=C(NCCCCN1CCC(c2ccc(C(F)(F)F)cc2C(F)(F)F)CC1)c1ccc(NC(=O)c2ccc(Cl)cc2)cc1
O=C(N[C@@H](CC1CCCCC1)C(=O)NC1CCCc2ccccc21)c1ccc(O)c(-c2cccc(C(F)(F)F)c2)c1 (stereo not given in full)
COc1ccc2ncc(F)c(CCN3CC[C@@H](CNCc4cc(C)c5c(c4)OCCO5)C3)c2n1
C#CCN(Cc1cc2c(=O)[nH]c(N)nc2cc1C)c1ccc(C(=O)N[C@@H](CCC(=O)O)C(=O)O)cc1
COc1cc(Cc2cnc(N)nc2N)cc(OCCCOc2ccccc2)c1OC
